Common to all, as to assay: DAPPL (digital affinity profiling via proximity ligation, sequencing); 10 mM Tris-HCl pH 7.5, 50 mM NaCl, 1 mM DTT, 4% glycerol, room temperature, 30 min; GST-TFs on glutathione beads, 16-mer random dsDNA library, 0.1% formaldehyde crosslink after washing; high values mean tight binding
One test concerns the target T1, FLI1 (Homo sapiens, UniProt Q01543 1-452).
T1 sequence: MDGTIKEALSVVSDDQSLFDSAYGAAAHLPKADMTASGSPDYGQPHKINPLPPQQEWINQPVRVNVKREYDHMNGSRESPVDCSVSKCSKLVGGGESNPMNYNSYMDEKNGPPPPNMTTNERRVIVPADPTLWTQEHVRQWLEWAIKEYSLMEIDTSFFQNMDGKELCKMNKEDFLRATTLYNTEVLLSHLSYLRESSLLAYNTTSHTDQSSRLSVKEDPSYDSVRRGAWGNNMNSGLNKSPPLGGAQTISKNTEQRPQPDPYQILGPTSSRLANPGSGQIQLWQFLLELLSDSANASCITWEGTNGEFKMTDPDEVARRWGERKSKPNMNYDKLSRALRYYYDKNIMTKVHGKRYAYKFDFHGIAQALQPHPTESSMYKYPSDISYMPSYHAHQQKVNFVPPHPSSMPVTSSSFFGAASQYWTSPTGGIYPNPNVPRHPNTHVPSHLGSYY
Conditions: protein: recombinant; tags: N-terminal GST; dsDNA, one strand shown. In short, it runs like this: (§1)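 Binding signal is given per hexamer as its read frequency for a factor divided by its frequency in the tag-only sample. GST-fused human transcription factors were expressed in yeast, captured on glutathione beads, barcoded with DNA and pooled with that sample, then incubated with 200 nmole of a 16-mer random double-stranded DNA library in Tris/NaCl/DTT/glycerol buffer for 30 min at room temperature. The pools were then washed, crosslinked, proximity-ligated, amplified by PCR and sequenced on an Illumina NextSeq500.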

The target in another test is T2, ELK1 (Homo sapiens, UniProt P19419 1-428).
T2 sequence: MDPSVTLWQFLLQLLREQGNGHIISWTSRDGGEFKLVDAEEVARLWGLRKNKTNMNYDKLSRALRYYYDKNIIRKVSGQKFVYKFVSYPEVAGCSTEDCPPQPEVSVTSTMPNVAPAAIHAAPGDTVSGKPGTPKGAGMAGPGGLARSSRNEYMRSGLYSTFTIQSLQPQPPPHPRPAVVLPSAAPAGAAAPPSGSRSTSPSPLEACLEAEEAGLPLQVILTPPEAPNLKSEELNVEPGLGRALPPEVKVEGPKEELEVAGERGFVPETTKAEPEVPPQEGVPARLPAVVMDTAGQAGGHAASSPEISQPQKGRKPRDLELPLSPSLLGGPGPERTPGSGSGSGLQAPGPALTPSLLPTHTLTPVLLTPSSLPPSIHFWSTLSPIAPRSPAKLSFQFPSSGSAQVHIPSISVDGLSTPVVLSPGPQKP
Conditions: protein: recombinant; tags: N-terminal GST; dsDNA, one strand shown. The essentials:
as §1

The next test addresses T3, GABPA (Homo sapiens, UniProt Q06546 1-454).
T3 sequence: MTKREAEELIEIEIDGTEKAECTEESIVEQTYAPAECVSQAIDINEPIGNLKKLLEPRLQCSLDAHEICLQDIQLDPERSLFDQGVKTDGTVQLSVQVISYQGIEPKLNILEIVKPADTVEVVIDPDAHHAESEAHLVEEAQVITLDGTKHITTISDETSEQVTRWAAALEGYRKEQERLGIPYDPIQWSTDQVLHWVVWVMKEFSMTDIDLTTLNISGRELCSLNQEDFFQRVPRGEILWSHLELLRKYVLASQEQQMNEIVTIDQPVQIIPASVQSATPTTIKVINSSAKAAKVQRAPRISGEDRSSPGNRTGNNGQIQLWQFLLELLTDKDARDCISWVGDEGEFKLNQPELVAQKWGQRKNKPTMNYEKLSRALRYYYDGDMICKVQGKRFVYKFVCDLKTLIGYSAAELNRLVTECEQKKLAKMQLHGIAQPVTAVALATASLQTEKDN
Conditions: protein: recombinant; tags: N-terminal GST; dsDNA, one strand shown. In short, it runs like this:
as §1

The target of another test is T4, ERG (Homo sapiens, UniProt P11308 1-479).
T4 sequence: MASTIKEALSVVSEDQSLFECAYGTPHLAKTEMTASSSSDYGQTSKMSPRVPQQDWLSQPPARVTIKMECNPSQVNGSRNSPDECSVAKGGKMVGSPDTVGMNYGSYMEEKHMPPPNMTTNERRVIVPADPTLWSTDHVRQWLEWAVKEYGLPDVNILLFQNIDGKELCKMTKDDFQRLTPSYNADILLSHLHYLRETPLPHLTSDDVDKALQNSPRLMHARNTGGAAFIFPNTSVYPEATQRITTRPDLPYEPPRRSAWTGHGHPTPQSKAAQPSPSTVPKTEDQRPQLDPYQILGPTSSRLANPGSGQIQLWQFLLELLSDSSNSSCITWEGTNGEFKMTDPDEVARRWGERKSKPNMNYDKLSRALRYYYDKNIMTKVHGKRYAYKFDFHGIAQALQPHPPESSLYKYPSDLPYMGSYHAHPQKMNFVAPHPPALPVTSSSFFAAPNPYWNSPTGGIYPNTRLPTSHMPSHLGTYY
Conditions: protein: recombinant; tags: N-terminal GST; dsDNA, one strand shown. The essentials:
as §1

A further test has as its target ELF1 (Homo sapiens, UniProt P32519 1-619). Conditions: protein: recombinant; tags: N-terminal GST; dsDNA, one strand shown. In short, it runs like this: as §1
The target in the next test is T5, EHF (Homo sapiens, UniProt Q9NZC4 1-300).
T5 sequence: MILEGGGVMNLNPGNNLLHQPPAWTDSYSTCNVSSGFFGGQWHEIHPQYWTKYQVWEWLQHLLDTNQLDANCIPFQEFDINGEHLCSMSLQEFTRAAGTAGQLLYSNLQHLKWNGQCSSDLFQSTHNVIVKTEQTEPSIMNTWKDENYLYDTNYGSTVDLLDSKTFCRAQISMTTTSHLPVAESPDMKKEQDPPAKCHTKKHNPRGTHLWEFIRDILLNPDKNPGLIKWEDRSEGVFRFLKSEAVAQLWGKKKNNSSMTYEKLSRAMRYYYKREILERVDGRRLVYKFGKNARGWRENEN
Conditions: protein: recombinant; tags: N-terminal GST; dsDNA, one strand shown. In short, it runs like this: as §1

In the next test the target is SPI1 (Homo sapiens, UniProt P17947 1-270). Conditions: protein: recombinant; tags: N-terminal GST; dsDNA, one strand shown. In short, it runs like this:
as §1

The target of a further test is SPIB (Homo sapiens, UniProt Q01892 1-262). Conditions: protein: recombinant; tags: N-terminal GST; dsDNA, one strand shown. The essentials:
as §1

The target of a further test is T6, ELK3 (Homo sapiens, UniProt P41970 1-407).
T6 sequence: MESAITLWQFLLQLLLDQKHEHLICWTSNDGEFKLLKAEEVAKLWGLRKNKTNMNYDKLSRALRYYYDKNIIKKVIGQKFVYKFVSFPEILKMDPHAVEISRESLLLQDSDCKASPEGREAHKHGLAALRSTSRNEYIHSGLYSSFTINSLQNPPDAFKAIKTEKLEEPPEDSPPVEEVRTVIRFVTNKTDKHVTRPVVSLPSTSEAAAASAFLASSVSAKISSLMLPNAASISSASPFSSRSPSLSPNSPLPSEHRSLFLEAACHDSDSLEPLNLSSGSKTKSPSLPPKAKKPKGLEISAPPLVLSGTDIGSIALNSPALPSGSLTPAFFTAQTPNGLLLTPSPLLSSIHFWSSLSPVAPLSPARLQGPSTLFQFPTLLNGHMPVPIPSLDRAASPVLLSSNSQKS
Conditions: protein: recombinant; tags: N-terminal GST; dsDNA, one strand shown. The essentials: as §1

The next test has as its target T7, FEV (Homo sapiens, UniProt Q99581 1-238).
T7 sequence: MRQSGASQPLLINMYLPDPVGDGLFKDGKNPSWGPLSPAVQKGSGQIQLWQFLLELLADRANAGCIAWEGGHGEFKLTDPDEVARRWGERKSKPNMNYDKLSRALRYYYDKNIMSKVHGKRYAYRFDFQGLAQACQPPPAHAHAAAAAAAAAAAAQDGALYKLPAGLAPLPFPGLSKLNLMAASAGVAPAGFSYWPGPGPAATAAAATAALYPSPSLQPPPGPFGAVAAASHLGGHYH
Conditions: protein: recombinant; tags: N-terminal GST; dsDNA, one strand shown. The essentials:
as §1

Another test deals with ETV5 (Homo sapiens, UniProt P41161 1-510). Conditions: protein: recombinant; tags: N-terminal GST; dsDNA, one strand shown. In short, it runs like this:
as §1

A further test has as its target HSF1 (Homo sapiens, UniProt Q00613 1-529). Conditions: protein: recombinant; tags: N-terminal GST; chain copies: 3; dsDNA, one strand shown. In short, it runs like this:
as §1

For a further test, the target named is T8, SPIC (Homo sapiens, UniProt Q8N5J4 1-248).
T8 sequence: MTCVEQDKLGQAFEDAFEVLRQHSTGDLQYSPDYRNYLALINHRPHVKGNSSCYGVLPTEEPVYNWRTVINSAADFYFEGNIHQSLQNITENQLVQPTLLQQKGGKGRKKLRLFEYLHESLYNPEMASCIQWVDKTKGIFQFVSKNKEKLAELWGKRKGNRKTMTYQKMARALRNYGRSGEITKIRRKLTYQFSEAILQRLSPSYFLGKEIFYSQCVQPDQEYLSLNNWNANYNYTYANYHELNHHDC
Conditions: protein: recombinant; tags: N-terminal GST; dsDNA, one strand shown. In short, it runs like this: as §1

A further test deals with ELF4 (Homo sapiens, UniProt Q99607 1-663). Conditions: protein: recombinant; tags: N-terminal GST; dsDNA, one strand shown. In short, it runs like this:
as §1

For the next test, the target named is T9, ELK4 (Homo sapiens, UniProt P28324-2 1-405).
T9 sequence: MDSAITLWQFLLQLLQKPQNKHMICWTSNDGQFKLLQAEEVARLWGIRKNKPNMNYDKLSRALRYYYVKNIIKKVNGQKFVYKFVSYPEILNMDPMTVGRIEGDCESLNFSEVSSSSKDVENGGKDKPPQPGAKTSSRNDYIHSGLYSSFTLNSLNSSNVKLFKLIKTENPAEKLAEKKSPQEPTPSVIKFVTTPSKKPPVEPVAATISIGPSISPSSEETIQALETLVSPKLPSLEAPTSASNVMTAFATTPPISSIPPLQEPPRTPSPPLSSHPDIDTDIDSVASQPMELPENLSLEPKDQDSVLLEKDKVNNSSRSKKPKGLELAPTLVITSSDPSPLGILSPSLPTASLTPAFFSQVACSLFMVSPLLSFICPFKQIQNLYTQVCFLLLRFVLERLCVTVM
Conditions: protein: recombinant; tags: N-terminal GST; dsDNA, one strand shown. In short, it runs like this:
as §1

For the next test, the target named is T10, ETV2 (Homo sapiens, UniProt O00321 1-342).
T10 sequence: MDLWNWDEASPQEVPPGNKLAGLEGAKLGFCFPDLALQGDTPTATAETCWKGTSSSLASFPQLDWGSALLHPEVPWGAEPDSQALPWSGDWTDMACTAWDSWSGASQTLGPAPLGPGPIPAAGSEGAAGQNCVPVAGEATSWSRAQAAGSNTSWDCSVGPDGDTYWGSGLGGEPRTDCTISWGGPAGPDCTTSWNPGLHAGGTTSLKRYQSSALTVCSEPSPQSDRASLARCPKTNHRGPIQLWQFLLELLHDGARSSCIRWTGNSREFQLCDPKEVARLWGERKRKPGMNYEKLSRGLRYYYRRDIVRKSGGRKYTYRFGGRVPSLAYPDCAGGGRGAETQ
Conditions: protein: recombinant; tags: N-terminal GST; dsDNA, one strand shown. In short, it runs like this:
as §1

A further test addresses T11, ELF3 (Homo sapiens, UniProt P78545 1-371).
T11 sequence: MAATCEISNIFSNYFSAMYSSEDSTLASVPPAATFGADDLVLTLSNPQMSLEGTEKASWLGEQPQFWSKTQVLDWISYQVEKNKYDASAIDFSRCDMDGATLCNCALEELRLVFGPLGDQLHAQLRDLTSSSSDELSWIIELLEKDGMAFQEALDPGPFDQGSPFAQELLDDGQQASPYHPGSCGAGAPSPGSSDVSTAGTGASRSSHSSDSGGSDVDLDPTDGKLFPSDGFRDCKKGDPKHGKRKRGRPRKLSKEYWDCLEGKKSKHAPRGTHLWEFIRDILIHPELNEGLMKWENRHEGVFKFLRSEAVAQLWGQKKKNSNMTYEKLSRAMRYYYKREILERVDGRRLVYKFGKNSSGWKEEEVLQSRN
Conditions: protein: recombinant; tags: N-terminal GST; dsDNA, one strand shown. The essentials:
as §1

For a further test, the target named is CRX (Homo sapiens, UniProt O43186 1-299). Conditions: protein: recombinant; tags: N-terminal GST; dsDNA, one strand shown. In short, it runs like this: as §1
Another test deals with ETV1 (Homo sapiens, UniProt P50549 1-477). Conditions: protein: recombinant; tags: N-terminal GST; dsDNA, one strand shown. In short, it runs like this:
as §1

This passage reports binding signal results from PMC7862700, “An all-to-all approach to the identification of sequence-specific readers for epigenetic DNA modifications on cytosine”.

HSF1, sequence (Q00613 whole entry): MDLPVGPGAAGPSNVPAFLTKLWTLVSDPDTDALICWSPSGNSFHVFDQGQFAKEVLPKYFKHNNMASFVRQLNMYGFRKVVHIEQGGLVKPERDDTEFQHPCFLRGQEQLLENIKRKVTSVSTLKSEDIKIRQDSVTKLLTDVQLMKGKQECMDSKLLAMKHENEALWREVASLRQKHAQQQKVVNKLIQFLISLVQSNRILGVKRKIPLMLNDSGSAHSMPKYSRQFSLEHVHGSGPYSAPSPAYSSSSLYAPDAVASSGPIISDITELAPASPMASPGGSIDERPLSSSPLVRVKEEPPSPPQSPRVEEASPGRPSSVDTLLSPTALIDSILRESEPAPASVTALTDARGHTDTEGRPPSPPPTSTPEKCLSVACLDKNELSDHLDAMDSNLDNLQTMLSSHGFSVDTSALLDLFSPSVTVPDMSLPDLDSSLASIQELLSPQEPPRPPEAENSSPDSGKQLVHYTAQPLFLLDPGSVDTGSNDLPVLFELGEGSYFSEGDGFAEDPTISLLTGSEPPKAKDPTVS
SPIB, sequence (Q01892 whole entry): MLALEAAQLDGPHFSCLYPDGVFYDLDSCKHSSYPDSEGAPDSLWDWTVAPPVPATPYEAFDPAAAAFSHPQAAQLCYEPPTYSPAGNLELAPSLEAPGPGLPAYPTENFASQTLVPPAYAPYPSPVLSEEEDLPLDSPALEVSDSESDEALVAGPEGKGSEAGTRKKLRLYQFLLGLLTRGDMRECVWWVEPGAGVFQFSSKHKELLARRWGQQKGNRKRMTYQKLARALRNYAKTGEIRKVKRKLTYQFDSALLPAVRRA
ETV5, sequence (P41161 whole entry): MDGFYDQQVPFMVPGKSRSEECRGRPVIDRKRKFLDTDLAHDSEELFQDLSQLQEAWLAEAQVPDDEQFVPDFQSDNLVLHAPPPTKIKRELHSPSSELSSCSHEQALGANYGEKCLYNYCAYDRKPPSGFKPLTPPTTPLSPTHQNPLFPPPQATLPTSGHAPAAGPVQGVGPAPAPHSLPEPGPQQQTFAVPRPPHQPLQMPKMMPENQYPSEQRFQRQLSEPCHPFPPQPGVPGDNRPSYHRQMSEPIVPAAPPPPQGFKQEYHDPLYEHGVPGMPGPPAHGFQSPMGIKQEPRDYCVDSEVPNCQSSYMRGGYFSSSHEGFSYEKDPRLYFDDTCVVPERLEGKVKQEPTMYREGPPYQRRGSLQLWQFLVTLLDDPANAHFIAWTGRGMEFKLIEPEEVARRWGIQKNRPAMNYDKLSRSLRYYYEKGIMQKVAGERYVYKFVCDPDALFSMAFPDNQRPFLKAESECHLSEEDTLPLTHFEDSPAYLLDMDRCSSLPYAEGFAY
ELF1, sequence (P32519 whole entry): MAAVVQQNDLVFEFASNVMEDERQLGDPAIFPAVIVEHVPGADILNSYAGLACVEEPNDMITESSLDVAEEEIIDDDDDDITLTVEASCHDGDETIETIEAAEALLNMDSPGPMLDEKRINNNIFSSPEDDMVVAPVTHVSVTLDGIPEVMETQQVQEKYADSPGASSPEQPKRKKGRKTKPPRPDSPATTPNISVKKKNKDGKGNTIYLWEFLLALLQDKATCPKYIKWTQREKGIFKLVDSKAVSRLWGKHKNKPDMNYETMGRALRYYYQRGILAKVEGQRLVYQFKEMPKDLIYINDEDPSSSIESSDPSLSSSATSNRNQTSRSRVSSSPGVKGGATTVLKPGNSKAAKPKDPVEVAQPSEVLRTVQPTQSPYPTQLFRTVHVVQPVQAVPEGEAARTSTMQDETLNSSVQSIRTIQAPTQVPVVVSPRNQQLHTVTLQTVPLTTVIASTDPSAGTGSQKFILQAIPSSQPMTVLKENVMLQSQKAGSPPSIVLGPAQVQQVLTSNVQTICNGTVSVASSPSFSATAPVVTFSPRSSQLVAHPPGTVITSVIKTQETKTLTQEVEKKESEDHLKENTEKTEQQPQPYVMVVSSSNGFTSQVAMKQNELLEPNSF
ETV1, sequence (P50549 whole entry): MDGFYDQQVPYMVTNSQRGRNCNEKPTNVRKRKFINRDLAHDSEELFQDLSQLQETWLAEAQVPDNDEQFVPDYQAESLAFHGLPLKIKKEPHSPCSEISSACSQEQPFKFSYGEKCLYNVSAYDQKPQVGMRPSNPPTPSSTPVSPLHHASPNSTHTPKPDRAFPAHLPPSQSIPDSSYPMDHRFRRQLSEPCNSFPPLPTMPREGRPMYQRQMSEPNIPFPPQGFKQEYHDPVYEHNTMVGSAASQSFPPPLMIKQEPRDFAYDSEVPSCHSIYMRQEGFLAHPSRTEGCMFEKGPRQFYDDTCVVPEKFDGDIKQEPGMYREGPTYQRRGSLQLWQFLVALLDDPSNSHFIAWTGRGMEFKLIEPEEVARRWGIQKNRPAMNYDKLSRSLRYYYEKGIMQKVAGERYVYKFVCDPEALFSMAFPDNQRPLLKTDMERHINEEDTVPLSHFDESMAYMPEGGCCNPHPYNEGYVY
CRX, sequence (O43186 whole entry): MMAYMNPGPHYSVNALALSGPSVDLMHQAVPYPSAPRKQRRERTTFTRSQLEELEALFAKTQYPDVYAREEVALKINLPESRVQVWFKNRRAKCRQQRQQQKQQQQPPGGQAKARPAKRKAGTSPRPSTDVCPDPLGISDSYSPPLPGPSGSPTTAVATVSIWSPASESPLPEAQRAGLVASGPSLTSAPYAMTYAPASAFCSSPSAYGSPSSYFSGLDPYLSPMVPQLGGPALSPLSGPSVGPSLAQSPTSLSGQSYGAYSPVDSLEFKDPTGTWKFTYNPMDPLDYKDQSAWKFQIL
ELF4, sequence (Q99607 whole entry): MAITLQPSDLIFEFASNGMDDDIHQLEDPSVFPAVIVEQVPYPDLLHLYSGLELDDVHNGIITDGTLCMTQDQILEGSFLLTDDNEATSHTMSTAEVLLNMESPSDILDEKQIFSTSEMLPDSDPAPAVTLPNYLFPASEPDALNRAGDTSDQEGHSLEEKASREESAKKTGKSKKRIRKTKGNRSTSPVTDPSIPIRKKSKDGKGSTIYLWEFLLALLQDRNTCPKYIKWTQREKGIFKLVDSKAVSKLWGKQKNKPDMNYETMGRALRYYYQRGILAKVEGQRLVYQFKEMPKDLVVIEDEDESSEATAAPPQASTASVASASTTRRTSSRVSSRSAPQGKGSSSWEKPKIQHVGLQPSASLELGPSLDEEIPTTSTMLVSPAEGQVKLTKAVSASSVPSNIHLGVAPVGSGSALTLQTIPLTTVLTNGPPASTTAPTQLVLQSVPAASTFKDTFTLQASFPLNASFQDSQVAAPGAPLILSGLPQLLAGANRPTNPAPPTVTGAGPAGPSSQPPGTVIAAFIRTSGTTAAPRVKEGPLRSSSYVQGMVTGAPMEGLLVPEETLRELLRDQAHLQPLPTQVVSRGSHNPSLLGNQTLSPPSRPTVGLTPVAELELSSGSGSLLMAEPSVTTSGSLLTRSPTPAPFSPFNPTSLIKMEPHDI

TACTGC: the binding signal in the test with FLI1 is 1.22 fold enrichment (6-mer frequency, TF over GST control); with ELK1, 1.22 fold enrichment (6-mer frequency, TF over GST control); with GABPA it was 1.17 fold enrichment (6-mer frequency, TF over GST control); with ERG, 1.25 fold enrichment (6-mer frequency, TF over GST control); with ELF1 it was 1.24 fold enrichment (6-mer frequency, TF over GST control); with EHF, 1.3 fold enrichment (6-mer frequency, TF over GST control). The binding signal was 1.24 fold enrichment (6-mer frequency, TF over GST control) in the test with SPI1; 1.13 fold enrichment (6-mer frequency, TF over GST control) with SPIB; 1.1 fold enrichment (6-mer frequency, TF over GST control) with ELK3; 1.24 fold enrichment (6-mer frequency, TF over GST control) in the test with FEV; 1.32 fold enrichment (6-mer frequency, TF over GST control) with ETV5; 1.1 fold enrichment (6-mer frequency, TF over GST control) with HSF1. Also, the binding signal was 1.29 fold enrichment (6-mer frequency, TF over GST control) with SPIC; 1.22 fold enrichment (6-mer frequency, TF over GST control) in the test with ELF4; 1.17 fold enrichment (6-mer frequency, TF over GST control) in the test with ELK4; 1.09 fold enrichment (6-mer frequency, TF over GST control) in the test with ETV2; 1.34 fold enrichment (6-mer frequency, TF over GST control) in the test with ELF3; 1.17 fold enrichment (6-mer frequency, TF over GST control) with CRX. The binding signal with ETV1 was 1.08 fold enrichment (6-mer frequency, TF over GST control).
